# Measurements taken from PubChem BioAssay (NCI).
# Compounds without any hit were thinned out: in the full panel of roughly 79,000, 15% have a hit. Values without a mark were called inactive. Active and inactive are the calls of the source. Cut-off read from the data, not from the text of the source: active = growth inhibition above about 70%; inactive = the rest.
# Key:
# [1] = NCI Yeast Anticancer Drug Screen. Data for the rad52 strain (AID 147);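 note: 0% = growth of vehicle-treated control cultures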; settings: S. cerevisiae rad52 mutant growth inhibition, hits give high values
# How it was run: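 The repair-mutant yeast strain was incubated with compounds, then growth was read and inhibition derived relative to vehicle.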
# [2] = NCI Yeast Anticancer Drug Screen. Data for the wt1 strain (AID 149);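 note: 0% = growth of vehicle-treated wt1 cultures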; settings: S. cerevisiae wt1 strain (SPY 50644) growth inhibition, hits give high values
# How it was run: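 wt1 strain grown with compound or vehicle; inhibition taken from the growth difference.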
# [3] = NCI Yeast Anticancer Drug Screen. Data for the rad50EPP+ strain (AID 151);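 note: 0% = growth of vehicle-treated control cultures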; settings: S. cerevisiae rad50 mutant strain, hits give high values
# How it was run: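 Vehicle-normalised growth inhibition; rad50EPP+ yeast strain, altered in DNA damage repair, compound-treated.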
# [4] = NCI Yeast Anticancer Drug Screen. Data for the mgt1 strain (AID 153); settings: S. cerevisiae mgt1 mutant growth inhibition, hits give high values
# How it was run: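 Vehicle-normalized growth inhibition is determined in mgt1 yeast, a strain selected for a defined alteration in DNA repair or cell cycle control.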
# [5] = NCI Yeast Anticancer Drug Screen. Data for the rad50 strain (AID 155);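 note: 0% = growth of vehicle-only cultures of the same strain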; settings: S. cerevisiae rad50 strain growth inhibition, hits give high values
# How it was run: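 DNA repair mutant yeast, compound exposure, growth read-out; inhibition is taken relative to vehicle.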
# [6] = NCI Yeast Anticancer Drug Screen. Data for the mec2-1 strain (AID 157); settings: S. cerevisiae mec2-1 strain, hits give high values
# How it was run: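 Mutant yeast (mec2-1) grown with compound; growth inhibition relative to vehicle control reported.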
# [7] = NCI Yeast Anticancer Drug Screen. Data for the rad14 strain (AID 159);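 note: 0% = growth of vehicle-treated control cultures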; settings: S. cerevisiae rad14 strain growth inhibition, hits give high values
# How it was run: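 DNA repair-defective yeast, compound-exposed; % growth inhibition derived by comparison with vehicle-treated controls.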
# [8] = at 5.0 µM (retest, dose inferred, filed as 0.5)
# [9] = at 50.0 µM (retest, dose inferred, filed as 5.0)
structure (smiles),measurement,setting,value
COc1ccc(/C=C2\SC(=S)N(/C=C/c3nc4ccccc4[nH]c3=O)C2=O)cc1OC,growth inhibition,[1]; at 1.2 µM,7%
same,growth inhibition,[1]; at 3.7 µM,10%
same,growth inhibition,[1]; at 11.0 µM,26%
same,growth inhibition,[1]; at 33.0 µM,61%
same,growth inhibition,[1]; at 100.0 µM,86% (active)
same,growth inhibition,[2]; at 1.2 µM,3%
same,growth inhibition,[2]; at 3.7 µM,5%
same,growth inhibition,[2]; at 11.0 µM,10%
same,growth inhibition,[2]; at 33.0 µM,40%
same,growth inhibition,[2]; at 100.0 µM,90% (active)
same,growth inhibition,[3]; at 1.2 µM,1%
same,growth inhibition,[3]; at 3.7 µM,3%
same,growth inhibition,[3]; at 11.0 µM,21%
same,growth inhibition,[3]; at 33.0 µM,50%
same,growth inhibition,[3]; at 100.0 µM,63%
same,growth inhibition,[4]; at 1.2 µM,-1%
same,growth inhibition,[4]; at 3.7 µM,3%
same,growth inhibition,[4]; at 11.0 µM,30%
same,growth inhibition,[4]; at 33.0 µM,76% (active)
same,growth inhibition,[4]; at 100.0 µM,94% (active)
same,growth inhibition,[5]; at 1.2 µM,-2%
same,growth inhibition,[5]; at 3.7 µM,-5%
same,growth inhibition,[5]; [8],-12%
same,growth inhibition,[5]; at 11.0 µM,12%
same,growth inhibition,[5]; at 33.0 µM,61%
same,growth inhibition,[5]; [9],46%
same,growth inhibition,[5]; at 50.0 µM,57.2%
same,growth inhibition,[5]; at 100.0 µM,85% (active)
same,growth inhibition,[6]; at 1.2 µM,3%
same,growth inhibition,[6]; at 3.7 µM,5%
same,growth inhibition,[6]; [8],-17%
same,growth inhibition,[6]; at 11.0 µM,17%
same,growth inhibition,[6]; at 33.0 µM,66%
same,growth inhibition,[6]; [9],45%
same,growth inhibition,[6]; at 50.0 µM,68.1%
same,growth inhibition,[6]; at 100.0 µM,91% (active)
same,growth inhibition,[7]; at 1.2 µM,3%
same,growth inhibition,[7]; at 3.7 µM,4%
same,growth inhibition,[7]; at 11.0 µM,26%
same,growth inhibition,[7]; at 33.0 µM,64%
same,growth inhibition,[7]; at 100.0 µM,90% (active)
